Where “and” joins values, the source holds several entries; their conditions need not be identical. Equal entries are not always repeated. Values without a mark were called inactive. Calls of active or inactive are those of the source.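 How the source made its calls, unless noted: active means mean inhibition above 46.68%, the untreated control wells mean plus 3 SD; inactive means the rest.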

In assay [1] the target is Nuclear receptor coactivator 3 (Homo sapiens) (UniProt Q9Y6Q9). The experiment in a line: NCOA3 GAL4-fusion reporter inhibition – cell-based, luminescence, quadruplicate, confirmation (AID 588792;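 active means mean inhibition over 43.08%, the solvent-only control mean plus 3 SD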;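 further: 0% = DMSO treated cells and 100% = gossypol at 36 µM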). Conditions: HEK293 GAL4-SRC3 luciferase reporter, at 3.6 µM, hits give high values. Background: A reporter such as luciferase makes a cellular process visible.
Sequence of Nuclear receptor coactivator 3 (Homo sapiens) (Q9Y6Q9 whole entry, looked up, the tested form may be a part): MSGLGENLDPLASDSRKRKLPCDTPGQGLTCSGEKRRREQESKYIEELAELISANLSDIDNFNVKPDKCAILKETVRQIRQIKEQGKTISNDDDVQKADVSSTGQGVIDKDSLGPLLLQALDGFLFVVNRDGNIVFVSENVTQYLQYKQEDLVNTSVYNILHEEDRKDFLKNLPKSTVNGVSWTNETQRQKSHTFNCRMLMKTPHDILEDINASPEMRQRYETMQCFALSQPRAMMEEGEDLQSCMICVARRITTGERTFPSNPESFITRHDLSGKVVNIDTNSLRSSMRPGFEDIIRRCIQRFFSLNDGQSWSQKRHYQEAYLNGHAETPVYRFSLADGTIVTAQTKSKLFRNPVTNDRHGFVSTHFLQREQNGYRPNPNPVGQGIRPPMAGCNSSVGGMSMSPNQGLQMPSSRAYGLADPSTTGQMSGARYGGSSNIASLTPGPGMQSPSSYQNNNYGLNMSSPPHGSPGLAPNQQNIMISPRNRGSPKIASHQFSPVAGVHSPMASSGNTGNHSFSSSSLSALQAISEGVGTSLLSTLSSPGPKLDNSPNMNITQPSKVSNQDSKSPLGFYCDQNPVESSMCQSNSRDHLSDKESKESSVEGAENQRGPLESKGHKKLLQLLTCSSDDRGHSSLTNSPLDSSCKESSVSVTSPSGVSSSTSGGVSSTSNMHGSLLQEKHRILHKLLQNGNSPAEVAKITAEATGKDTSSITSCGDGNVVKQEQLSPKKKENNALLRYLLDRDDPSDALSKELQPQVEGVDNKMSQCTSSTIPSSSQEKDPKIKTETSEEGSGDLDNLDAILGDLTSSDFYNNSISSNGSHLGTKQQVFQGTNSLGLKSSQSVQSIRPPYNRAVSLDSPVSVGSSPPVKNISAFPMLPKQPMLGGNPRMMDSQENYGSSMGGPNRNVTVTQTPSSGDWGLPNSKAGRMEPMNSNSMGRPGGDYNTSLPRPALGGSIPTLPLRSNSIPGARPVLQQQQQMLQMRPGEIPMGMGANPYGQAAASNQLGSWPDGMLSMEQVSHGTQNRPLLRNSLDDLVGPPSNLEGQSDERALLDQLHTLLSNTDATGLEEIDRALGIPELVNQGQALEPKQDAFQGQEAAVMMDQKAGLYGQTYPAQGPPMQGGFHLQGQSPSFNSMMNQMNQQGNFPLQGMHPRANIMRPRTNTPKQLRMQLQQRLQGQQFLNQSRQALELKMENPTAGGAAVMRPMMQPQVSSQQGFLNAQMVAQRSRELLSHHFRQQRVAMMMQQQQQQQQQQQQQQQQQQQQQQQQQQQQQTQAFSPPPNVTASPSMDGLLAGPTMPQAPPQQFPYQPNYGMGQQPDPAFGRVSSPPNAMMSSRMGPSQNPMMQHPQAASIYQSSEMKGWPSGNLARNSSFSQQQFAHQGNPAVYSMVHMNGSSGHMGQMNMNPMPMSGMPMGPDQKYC
Assay [2] concerns transactivating tegument protein VP16 (Human herpesvirus 1), Gal4-VP16 luciferase reporter. Nature of the assay: repression of VP16-driven luciferase reporter – cell-based, luminescence, high throughput, counter-screen for SRC3 inhibitor project (AID 588794; in the data active means inhibition above about 30%). Particulars: mammalian cells, at 3.6 µM, hits give high values.
Assay [3] has as its target Nuclear receptor coactivator 1 (Homo sapiens) (UniProt Q15788). The experiment in a line: NCOA1 GAL4-fusion reporter inhibition – cell-based, luminescence, quadruplicate, confirmation (AID 588820).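 Further: 0% = DMSO wells and 100% = gossypol 36 µM treated wells.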 Particulars: HEK293 GAL4-SRC1 luciferase reporter, at 3.6 µM, hits give high values.
Assay [4] in a line: repression of VP16-driven luciferase reporter – cell-based, luminescence, high throughput, counter-screen for SRC1 inhibitor project (AID 588824; in the data active means inhibition above about 25%). Particulars: cell-based VP16 transactivation luciferase luminescence; at 3.6 µM; hits give high values.
Assay [5] relates to transactivating tegument protein VP16 (Human herpesvirus 1). Nature of the assay: compounds suppressing VP16-driven luciferase signal – cell-based, luminescence, single concentration, counter-screen for SRC2 inhibitor project (AID 652007; in the data active means inhibition above about 36%). Particulars: cell-based VP16 transactivation luciferase reporter, at 8.9 µM, hits give high values.
The target of assay [6] is Nuclear receptor coactivator 2 (Homo sapiens) (UniProt Q15596). Nature of the assay: inhibition of GAL4-SRC2 driven luciferase expression – cell-based, luminescence, HEK293, triplicate, confirmation (AID 652008;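 active means mean inhibition above 46.5%, the solvent-only control mean plus 3 SD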;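 further: 0% = DMSO-treated cells and 100% = Gossypol at 36 µM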). Conditions: HEK293 GAL4-SRC2 luciferase reporter, at 8.9 µM, hits give high values.
Sequence of Nuclear receptor coactivator 2 (Homo sapiens) (Q15596 whole entry, looked up, the tested form may be a part): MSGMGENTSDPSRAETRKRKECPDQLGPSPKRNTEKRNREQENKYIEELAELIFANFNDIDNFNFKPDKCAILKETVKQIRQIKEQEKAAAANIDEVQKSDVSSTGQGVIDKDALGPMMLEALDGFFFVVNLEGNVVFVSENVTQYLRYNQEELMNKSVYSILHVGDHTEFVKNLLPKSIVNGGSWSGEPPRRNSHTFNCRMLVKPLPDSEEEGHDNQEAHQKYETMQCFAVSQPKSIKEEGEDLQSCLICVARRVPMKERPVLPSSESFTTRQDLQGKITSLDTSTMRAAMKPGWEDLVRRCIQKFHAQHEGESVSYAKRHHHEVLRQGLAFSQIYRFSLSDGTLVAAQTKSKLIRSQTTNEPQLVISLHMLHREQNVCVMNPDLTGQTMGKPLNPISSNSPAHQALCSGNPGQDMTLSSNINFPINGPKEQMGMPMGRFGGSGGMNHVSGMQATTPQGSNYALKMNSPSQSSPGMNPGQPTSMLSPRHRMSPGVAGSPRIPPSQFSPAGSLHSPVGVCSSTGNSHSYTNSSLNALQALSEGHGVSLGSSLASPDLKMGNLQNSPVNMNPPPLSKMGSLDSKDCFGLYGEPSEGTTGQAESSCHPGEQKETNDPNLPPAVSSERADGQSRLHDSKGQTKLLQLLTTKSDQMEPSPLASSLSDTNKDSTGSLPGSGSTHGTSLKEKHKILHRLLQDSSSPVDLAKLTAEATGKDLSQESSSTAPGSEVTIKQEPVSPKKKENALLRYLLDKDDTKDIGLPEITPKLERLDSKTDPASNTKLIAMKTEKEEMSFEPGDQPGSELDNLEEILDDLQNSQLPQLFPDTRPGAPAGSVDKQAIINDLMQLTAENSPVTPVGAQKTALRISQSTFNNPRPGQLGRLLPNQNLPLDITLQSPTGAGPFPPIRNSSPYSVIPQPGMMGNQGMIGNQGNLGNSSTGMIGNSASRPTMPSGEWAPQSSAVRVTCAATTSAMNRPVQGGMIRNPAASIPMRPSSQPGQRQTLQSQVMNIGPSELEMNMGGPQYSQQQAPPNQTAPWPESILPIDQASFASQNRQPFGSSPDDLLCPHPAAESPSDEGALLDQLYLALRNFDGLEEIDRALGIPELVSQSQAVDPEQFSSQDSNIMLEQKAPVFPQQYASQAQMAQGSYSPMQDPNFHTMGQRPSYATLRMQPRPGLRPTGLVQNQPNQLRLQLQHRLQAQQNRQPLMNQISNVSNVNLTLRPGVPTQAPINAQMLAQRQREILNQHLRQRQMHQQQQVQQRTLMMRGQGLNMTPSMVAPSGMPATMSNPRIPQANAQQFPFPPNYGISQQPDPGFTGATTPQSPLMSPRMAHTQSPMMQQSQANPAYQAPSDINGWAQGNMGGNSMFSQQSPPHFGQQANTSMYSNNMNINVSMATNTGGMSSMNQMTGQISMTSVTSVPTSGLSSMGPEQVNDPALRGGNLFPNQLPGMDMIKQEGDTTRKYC

Sequence of Nuclear receptor coactivator 1 (Homo sapiens) (Q15788 whole entry, looked up, the tested form may be a part): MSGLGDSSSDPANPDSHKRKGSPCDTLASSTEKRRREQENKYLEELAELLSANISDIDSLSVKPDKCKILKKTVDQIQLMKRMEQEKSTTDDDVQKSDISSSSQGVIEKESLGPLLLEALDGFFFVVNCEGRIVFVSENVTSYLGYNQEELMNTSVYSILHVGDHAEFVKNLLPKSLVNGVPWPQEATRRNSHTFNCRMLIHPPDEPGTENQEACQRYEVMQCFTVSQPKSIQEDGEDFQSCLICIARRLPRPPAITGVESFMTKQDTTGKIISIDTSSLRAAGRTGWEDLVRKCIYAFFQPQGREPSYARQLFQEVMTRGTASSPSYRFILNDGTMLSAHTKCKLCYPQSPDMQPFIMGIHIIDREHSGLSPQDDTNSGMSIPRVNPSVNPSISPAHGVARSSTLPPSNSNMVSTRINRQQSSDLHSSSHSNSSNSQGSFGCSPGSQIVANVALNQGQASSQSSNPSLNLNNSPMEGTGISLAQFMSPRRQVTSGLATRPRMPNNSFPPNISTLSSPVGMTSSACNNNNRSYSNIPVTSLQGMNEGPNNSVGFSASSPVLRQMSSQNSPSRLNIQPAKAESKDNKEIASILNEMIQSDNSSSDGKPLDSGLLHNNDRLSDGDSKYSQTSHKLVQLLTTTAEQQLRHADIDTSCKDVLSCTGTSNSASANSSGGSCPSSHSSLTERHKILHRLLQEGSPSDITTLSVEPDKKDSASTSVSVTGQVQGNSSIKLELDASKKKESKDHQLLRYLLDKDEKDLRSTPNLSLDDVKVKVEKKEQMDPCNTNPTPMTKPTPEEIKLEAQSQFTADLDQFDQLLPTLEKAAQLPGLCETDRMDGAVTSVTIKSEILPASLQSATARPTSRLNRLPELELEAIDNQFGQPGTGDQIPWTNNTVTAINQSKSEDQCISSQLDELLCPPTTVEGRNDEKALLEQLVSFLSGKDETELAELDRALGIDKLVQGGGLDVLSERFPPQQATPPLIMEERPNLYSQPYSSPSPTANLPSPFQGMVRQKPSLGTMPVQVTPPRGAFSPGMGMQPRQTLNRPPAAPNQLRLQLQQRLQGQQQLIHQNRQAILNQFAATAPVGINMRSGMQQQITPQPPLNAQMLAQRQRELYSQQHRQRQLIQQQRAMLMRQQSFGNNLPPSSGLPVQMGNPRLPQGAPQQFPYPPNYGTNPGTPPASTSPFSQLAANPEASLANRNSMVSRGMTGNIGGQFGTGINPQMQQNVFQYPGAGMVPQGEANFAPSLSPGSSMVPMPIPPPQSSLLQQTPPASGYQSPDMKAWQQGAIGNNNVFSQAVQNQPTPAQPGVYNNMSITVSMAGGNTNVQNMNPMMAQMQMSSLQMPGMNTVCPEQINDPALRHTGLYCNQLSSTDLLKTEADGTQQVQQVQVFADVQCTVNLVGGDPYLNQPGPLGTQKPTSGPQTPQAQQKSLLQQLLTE

In the case of `Cc1[nH]nc2ncc(C(=O)c3ccccc3O)cc12`, the inhibition (as a rule, the change of the read-out against control, counted positive when it falls) in assay [1] was 73.3% (active); in assay [2], 43.9% (active); in assay [3] it was 68.7% (active); in assay [4] it was 48.9% (active); in assay [5], -2.08%; in assay [6], 50.4% (active).

On to `c1ccc(CNc2ncnc3ccccc23)cc1`, for which the inhibition in assay [1] was 47% (active); in assay [2], 44.9% (active); in assay [3], 17.6% and 34.3%; in assay [4] it was 34.9% (active) and 44% (active); in assay [5] it was 14%; in assay [6] it was 48.8% (active).

Turning to `O=C(CC(Nc1ccc(Cl)cc1Cl)C(=O)O)c1ccccc1` (stereo unspecified), the inhibition is 52.3% (active) in assay [1]; 18.1% in assay [2]; -4.19% in assay [3]; -13.2% in assay [4]; 18.8% in assay [5]; 57.9% (active) in assay [6].

As to `O=S(=O)(Nc1cc(Sc2ncn[nH]2)c(O)c2ccccc12)c1ccccc1`, the inhibition is 12.9% in assay [1]; 13.9% in assay [2]; -20.2% in assay [3]; 4.9% in assay [4]; 16.2% in assay [5]; 12.2% in assay [6].

As for `C=CCn1c(C)cc(C(=O)COc2ccc(C)nc2[N+](=O)[O-])c1C`, the inhibition was 33.7% in assay [1]; -8.11% in assay [2]; 9.64% in assay [3]; -12.6% in assay [4]; -4.94% in assay [5]; 65.9% (active) in assay [6].

For `O=C(Nc1ccccc1Oc1ccccc1)c1cc([N+](=O)[O-])ccc1Cl`, the inhibition in assay [1] was 52.5% (active); in assay [2] it was 24.8%; in assay [3] it was 24.8%; in assay [4] it was 33.9% (active); in assay [5] it was 21.9%; in assay [6], 50.4% (active).

As for `COc1ccc2[nH]c(=O)c3c(c2c1)OC(C)(C)C=C3`, the inhibition in assay [1] is 77.6% (active); in assay [2], 41.7% (active); in assay [3], 69.9% (active); in assay [4] it was 44% (active); in assay [5], 9.64%; in assay [6], 51.3% (active).

Turning to `CCn1c(Oc2ccccc2F)nc2c1c(=O)n(C)c(=O)n2C`, the inhibition was 63% (active) in assay [1]; 51% (active) in assay [2]; 64.4% (active) in assay [3]; 47.2% (active) in assay [4]; -5.89% in assay [5]; 48.6% (active) in assay [6].

Take `COc1ccc(-n2c(C)c(C(C)=O)c3cc(O)ccc32)cc1`: the inhibition in assay [1] was 76.1% (active); in assay [2] it was 55.6% (active); in assay [3], 64.1% (active); in assay [4], 56.6% (active); in assay [5] it was -5.76%; in assay [6], 54% (active).

As to `COc1ccc(/C=C/C(=O)Nc2ccccc2C(=O)O)cc1OC`, the inhibition in assay [1] was -1.26%; in assay [2], -3.34%; in assay [3] it was -73.2%; in assay [4], -29.6%; in assay [5], 26.9%; in assay [6] it was 37.8%.

With `C=CC[n+]1c(-c2ccc(C)cc2)csc1Nc1ccc(NC(C)=O)cc1`, the inhibition in assay [1] is 29.6%; in assay [2], -12.8%; in assay [3], 4.13%; in assay [4] it was -3.13%; in assay [5], 62.2% (active); in assay [6], 86.8% (active).

Consider `Cc1nc2cc(N3CCN(C)CC3)c(NC(=O)Cc3ccccc3)cc2c(=O)n1Cc1ccccc1`, for which the inhibition in assay [1] was 17.6%; in assay [2], 10.3%; in assay [3], -11.5%; in assay [4] it was -3.19%; in assay [5], 4.08%; in assay [6] it was 34.5%.

For `Nc1ncnc(N2CCc3ccccc32)c1[N+](=O)[O-]`, the inhibition in assay [1] was 85.4% (active); in assay [2] it was 61.3% (active); in assay [3], 75.9% (active); in assay [4], 61.2% (active); in assay [5], 9.34%; in assay [6], 55.2% (active).

Turning to `Cc1nc(SCC(=O)Nc2nc3ccccc3s2)c(C#N)c(C)c1C`, the inhibition in assay [1] is 92.7% (active); in assay [2], 88.5% (active); in assay [3], 82.4% (active); in assay [4], 83.2% (active); in assay [5] it was 92.1% (active); in assay [6], 96.9% (active).

For `C=C1C(=O)OC2CC1C(O)CC(C)=CCCC(C)=CC(O)CC2C` (stereo unspecified), the inhibition in assay [1] was 22.9%; in assay [2], 42.7% (active); in assay [3], 27.9%; in assay [4], 49.7% (active); in assay [5], 23.9%; in assay [6], 50.8% (active).

`Cc1noc(/C=C/c2ccccn2)c1[N+](=O)[O-]`: the inhibition in assay [1] is 54.6% (active); in assay [2], 47.8% (active); in assay [3], 48.4% (active); in assay [4] it was 37% (active); in assay [5], 25.9%; in assay [6], 29.3%.

Take `O=C1C=CC(=C(c2ccc(O)cc2)c2ccc(O)cc2)C=C1`: the inhibition in assay [1] was 71.2% (active); in assay [2] it was 47.5% (active); in assay [3] it was 54% (active); in assay [4] it was 46.8% (active); in assay [5] it was 26.8%; in assay [6], 27.1%.

Turning to `CS(=O)(=O)Nc1ccc(-c2cnc3cccnn23)cc1`, the inhibition in assay [1] was 67.9% (active); in assay [2], 41.6% (active); in assay [3], 57.5% (active); in assay [4] it was 51.7% (active); in assay [5], -12.1%; in assay [6], 45.8%.

On to `CC1=C(C(=O)OCc2ccc3c(c2)OCO3)C(c2ccc(O)c([N+](=O)[O-])c2)NC(=O)N1` (stereo unspecified), for which the inhibition in assay [1] was 60% (active); in assay [2] it was 37.2% (active); in assay [3] it was 58.6% (active); in assay [4] it was 35.7% (active); in assay [5], 20.7%; in assay [6], 33.6%.

For the compound `COCCn1c(C)cc(C(=O)COC(=O)c2cccc(O)c2)c1C`, the inhibition is 2.54% in assay [1]; 0.92% in assay [2]; -62.8% in assay [3]; -32.7% in assay [4]; 37.3% (active) in assay [5]; 51.1% (active) in assay [6].

For the compound `CCOc1ccc(Nc2ncnc3ccc([N+](=O)[O-])cc23)cc1`, the inhibition in assay [1] is 70% (active); in assay [2] it was 43.6% (active); in assay [3], 65.8% (active); in assay [4] it was 53.7% (active); in assay [5], -19.7%; in assay [6] it was 47.4% (active).

Values taken from PubChem BioAssay.
